Experimental findings from the supplement of paper PMC9446081 are described below.

What all share (experiment): relative enzymatic activity vs untreated control (fraction); higher = less inhibition
Details in all cases: 100 µM; incubation time: 2 h at 37 C

One experiment deals with DNA gyrase. How it is done: (§1)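 In vitro enzymatic inhibition assays (ProFoldin kits) for 12 purified essential E. coli enzymes or complexes, each treated with 218 active antibacterial compounds at 100 µM for 2 h at 37°C. Read-outs were fluorescence or absorbance (phosphate detection, dye binding), converted to activity via standard curves and expressed relative to untreated DMSO controls.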

In the next experiment the target is DNA helicase (UniProt P0ACB1). As for the experimental part:
as §1

The target in another experiment is DNA ligase (UniProt B1XA82). How it is done:
as §1

In another experiment the target is DNA polymerase (UniProt P10443). As for the experimental part: as §1
DNA polymerase, sequence (P10443 whole entry): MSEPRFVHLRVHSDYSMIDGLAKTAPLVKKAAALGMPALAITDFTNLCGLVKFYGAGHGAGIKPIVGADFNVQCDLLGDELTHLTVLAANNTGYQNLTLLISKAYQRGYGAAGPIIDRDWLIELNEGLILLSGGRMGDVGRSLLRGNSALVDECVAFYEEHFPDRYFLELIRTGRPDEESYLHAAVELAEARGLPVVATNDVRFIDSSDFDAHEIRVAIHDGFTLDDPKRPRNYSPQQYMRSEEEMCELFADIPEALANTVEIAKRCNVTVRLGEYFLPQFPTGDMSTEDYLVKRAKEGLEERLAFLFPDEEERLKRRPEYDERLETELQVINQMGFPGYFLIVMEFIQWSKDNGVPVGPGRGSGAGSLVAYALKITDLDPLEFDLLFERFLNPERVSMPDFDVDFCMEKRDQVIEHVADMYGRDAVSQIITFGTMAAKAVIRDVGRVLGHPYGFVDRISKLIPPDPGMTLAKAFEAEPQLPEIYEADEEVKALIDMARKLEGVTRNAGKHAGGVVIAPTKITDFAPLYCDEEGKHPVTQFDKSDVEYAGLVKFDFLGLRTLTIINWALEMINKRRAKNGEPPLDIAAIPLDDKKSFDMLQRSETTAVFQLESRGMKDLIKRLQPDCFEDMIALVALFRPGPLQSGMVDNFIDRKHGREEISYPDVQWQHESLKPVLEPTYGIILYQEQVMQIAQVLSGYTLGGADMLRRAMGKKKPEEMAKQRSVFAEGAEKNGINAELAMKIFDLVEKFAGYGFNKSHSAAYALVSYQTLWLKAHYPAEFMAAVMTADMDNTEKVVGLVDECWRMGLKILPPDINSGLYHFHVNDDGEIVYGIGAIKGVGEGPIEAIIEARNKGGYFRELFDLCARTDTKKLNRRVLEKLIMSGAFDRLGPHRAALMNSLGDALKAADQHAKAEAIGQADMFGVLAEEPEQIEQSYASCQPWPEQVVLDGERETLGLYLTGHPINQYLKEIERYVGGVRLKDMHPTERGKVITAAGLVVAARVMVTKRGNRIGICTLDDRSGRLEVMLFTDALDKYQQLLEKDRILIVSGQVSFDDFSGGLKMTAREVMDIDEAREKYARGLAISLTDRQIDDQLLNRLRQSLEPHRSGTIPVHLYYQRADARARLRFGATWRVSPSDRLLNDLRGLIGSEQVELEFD
For a further experiment, the target named is DNA primase (UniProt P0ABS7). How it is done: as §1
DNA primase, sequence (P0ABS7 whole entry): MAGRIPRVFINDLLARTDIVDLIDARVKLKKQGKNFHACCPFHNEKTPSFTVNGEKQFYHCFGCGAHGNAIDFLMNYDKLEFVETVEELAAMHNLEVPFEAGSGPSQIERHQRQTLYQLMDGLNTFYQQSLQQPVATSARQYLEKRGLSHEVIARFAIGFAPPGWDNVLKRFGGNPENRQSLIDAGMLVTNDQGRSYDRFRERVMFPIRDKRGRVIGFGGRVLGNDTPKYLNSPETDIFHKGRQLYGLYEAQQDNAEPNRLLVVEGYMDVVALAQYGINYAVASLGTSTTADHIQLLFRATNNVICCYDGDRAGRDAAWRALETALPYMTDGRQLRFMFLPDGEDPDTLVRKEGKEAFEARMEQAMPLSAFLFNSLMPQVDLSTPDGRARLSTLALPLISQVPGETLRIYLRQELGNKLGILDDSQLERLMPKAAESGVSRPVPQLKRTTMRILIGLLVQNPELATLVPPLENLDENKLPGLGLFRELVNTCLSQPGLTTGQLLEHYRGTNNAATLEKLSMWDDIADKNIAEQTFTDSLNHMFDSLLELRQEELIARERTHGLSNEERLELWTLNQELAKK
Another experiment has as its target GlmU (UniProt A7ZTU1). As for the experimental part: as §1
For a further experiment, the target named is Guanlyate kinase (UniProt Q0TBG1). How it is done: as §1
Guanlyate kinase, sequence (Q0TBG1 whole entry): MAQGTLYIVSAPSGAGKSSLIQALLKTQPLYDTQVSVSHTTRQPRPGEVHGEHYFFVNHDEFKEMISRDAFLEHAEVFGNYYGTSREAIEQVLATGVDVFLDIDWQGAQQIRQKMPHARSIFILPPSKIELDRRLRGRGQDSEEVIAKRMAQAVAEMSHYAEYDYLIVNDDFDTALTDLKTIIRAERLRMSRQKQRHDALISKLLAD
In another experiment the target is MurA (UniProt Q3YX52). As for the experimental part:
as §1

In a further experiment the target is T1, MurD (UniProt P14900).
T1 sequence (whole entry): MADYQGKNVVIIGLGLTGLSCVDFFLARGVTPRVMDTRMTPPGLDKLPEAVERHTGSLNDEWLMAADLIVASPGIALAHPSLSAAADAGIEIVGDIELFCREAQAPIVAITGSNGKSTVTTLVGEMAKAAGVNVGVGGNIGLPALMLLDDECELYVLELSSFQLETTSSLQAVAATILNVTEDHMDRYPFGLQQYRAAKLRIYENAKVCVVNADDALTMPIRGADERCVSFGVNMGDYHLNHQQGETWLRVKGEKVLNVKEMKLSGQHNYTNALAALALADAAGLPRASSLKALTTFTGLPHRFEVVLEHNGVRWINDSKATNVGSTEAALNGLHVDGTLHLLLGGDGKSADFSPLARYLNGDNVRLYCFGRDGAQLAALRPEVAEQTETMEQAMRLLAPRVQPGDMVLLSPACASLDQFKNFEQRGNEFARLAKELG
As for the experimental part:
as §1

In a further experiment the target is T2, MurF (UniProt P11880).
T2 sequence (whole entry): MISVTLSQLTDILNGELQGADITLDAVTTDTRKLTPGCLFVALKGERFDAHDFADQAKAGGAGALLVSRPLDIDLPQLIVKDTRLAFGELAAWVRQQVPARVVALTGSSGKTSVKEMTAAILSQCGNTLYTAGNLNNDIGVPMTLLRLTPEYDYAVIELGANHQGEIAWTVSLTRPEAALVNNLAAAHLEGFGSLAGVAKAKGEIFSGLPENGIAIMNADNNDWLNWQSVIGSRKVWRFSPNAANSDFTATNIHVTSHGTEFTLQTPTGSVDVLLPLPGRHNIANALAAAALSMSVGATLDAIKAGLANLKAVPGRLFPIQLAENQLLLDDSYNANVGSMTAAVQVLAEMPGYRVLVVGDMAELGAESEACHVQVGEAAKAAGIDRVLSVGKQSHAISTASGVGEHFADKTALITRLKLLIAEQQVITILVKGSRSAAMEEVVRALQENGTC
As for the experimental part: as §1

For a further experiment, the system named is RNA polymerase. As for the experimental part:
as §1

± gives the standard deviation of the averaged measurements.

DNA ligase, sequence (B1XA82 whole entry): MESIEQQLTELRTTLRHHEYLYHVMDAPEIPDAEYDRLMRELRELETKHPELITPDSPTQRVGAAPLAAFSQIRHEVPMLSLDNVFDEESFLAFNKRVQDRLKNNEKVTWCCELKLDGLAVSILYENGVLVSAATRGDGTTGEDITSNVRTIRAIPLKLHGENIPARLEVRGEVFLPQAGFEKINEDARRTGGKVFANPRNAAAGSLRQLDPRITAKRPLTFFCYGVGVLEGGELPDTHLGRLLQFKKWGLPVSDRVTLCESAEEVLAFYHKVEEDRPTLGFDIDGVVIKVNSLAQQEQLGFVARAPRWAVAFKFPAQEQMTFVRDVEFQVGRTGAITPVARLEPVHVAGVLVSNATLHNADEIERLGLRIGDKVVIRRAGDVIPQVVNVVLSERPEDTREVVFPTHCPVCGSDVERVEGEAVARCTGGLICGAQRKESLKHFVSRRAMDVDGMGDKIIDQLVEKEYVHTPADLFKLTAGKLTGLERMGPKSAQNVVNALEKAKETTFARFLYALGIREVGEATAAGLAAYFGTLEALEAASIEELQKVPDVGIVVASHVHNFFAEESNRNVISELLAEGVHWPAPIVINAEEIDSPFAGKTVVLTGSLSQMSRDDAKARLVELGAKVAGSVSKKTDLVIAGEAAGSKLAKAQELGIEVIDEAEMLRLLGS
MurA, sequence (Q3YX52 whole entry): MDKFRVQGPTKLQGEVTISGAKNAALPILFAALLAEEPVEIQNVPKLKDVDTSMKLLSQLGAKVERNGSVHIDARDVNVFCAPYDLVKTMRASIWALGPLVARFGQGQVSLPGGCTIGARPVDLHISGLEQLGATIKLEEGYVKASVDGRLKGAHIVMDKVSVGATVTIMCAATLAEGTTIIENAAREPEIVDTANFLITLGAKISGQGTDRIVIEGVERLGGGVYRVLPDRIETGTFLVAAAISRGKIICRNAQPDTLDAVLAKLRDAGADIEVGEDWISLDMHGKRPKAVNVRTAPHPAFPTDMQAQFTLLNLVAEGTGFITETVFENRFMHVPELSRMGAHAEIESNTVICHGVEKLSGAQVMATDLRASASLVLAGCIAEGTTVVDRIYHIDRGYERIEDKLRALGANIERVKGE
DNA helicase, sequence (P0ACB1 whole entry): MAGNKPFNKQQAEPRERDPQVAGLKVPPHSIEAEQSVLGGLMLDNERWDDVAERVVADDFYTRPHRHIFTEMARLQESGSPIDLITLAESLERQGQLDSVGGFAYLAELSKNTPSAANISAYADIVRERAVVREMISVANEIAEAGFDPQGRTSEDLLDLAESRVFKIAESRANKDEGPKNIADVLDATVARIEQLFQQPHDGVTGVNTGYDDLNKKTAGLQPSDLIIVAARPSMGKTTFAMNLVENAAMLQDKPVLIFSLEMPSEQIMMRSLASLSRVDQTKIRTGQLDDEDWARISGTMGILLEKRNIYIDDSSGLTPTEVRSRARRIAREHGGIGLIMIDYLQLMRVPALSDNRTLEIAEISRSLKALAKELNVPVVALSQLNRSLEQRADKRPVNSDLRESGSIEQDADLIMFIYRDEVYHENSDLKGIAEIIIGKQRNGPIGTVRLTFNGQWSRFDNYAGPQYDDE
GlmU, sequence (A7ZTU1 whole entry, looked up): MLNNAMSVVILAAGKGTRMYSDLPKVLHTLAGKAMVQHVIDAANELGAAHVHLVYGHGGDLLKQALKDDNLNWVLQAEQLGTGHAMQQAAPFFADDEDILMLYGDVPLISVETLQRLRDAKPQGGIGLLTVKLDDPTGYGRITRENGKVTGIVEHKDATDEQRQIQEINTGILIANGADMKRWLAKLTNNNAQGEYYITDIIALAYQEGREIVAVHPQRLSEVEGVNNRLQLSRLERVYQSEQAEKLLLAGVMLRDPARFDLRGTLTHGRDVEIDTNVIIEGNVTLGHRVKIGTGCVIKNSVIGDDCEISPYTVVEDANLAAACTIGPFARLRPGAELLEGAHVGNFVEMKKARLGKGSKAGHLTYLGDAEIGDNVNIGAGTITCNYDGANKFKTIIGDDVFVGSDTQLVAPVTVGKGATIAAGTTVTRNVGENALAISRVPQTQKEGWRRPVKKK

With `O=C(Cn1cnnn1)NC1C(=O)N2C(C(=O)O)=C(CSc3nncs3)CSC12` (stereo not drawn), the relative enzymatic activity in the experiment with DNA gyrase worked out at 0.793 ± 0.43; with DNA helicase it was 0.757 ± 0.21; in the experiment with DNA ligase, 0.955 ± 0.18; in the experiment with DNA polymerase, 0.505 ± 0.68; in the experiment with DNA primase, 0.828 ± 0.017; with GlmU, 1.045 ± 0.0046. The relative enzymatic activity was 0.932 ± 0.17 with Guanlyate kinase; 0.307 ± 0.16 with MurA; 0.598 ± 0.37 with MurD; 1.01 ± 0.22 with MurF; 0.799 ± 0.011 in the experiment with RNA polymerase.
For the compound `NCCCC[C@H](NC(=O)[C@@H](NC(=O)[C@H](Cc1c[nH]c2ccccc12)NC(=O)[C@H](CCCCN)NC(=O)[C@H](CCCCN)NC(=O)[C@H](Cc1c[nH]c2ccccc12)NC(=O)[C@H](Cc1c[nH]c2ccccc12)NC(=O)[C@H](CCCCN)NC(=O)[C@@H](N)CCCCN)C(c1ccccc1)c1ccccc1)C(N)=O`, the relative enzymatic activity was 0.0308 ± 0.044 in the experiment with DNA gyrase; 0.0869 ± 0.0012 in the experiment with DNA helicase; 1.12 ± 0.43 with DNA ligase; 0.0842 ± 0.0071 with DNA polymerase; 0.299 ± 0.053 with DNA primase; 0.879 ± 0.061 with GlmU. Also, the relative enzymatic activity came to 0.355 ± 0.02 with Guanlyate kinase; 0.477 ± 0.43 with MurA; 0.568 ± 0.41 with MurD; 0.833 ± 0.18 with MurF; 0.0964 ± 0.032 in the experiment on RNA polymerase.
As for `CN(C)CCC=C1c2ccccc2COc2ccc(CC(=O)O)cc21.Cl`, the relative enzymatic activity was 0.496 ± 0.7 in the experiment with DNA gyrase; 0.368 ± 0.047 with DNA helicase; 0.922 ± 0.04 with DNA ligase; 1.08 ± 0.18 with DNA polymerase; 0.755 ± 0.041 in the experiment with DNA primase; 0.899 ± 0.041 in the experiment with GlmU. The relative enzymatic activity with Guanlyate kinase came out at 0.935 ± 0.11; with MurA, 0.616 ± 0.29; with MurD, 0.566 ± 0.38; with MurF, 1.1 ± 0.024; with RNA polymerase it was 0.7995 ± 0.0059.
Take `O=C(O)c1c(O)c2c([nH]c1=O)CCCC2`: the relative enzymatic activity in the experiment on DNA gyrase was 0.374 ± 0.066; with DNA helicase, 0.479 ± 0.056; with DNA ligase it was 1.18 ± 0.34; with DNA polymerase it was 1.08 ± 0.16; in the experiment with DNA primase it was 0.752 ± 0.029; in the experiment with GlmU, 0.975 ± 0.042. For the same compound, the relative enzymatic activity with Guanlyate kinase was 0.874 ± 0.041; with MurA, 0.769 ± 0.13; with MurD, 0.611 ± 0.39; with MurF it was 0.899 ± 0.18; in the experiment with RNA polymerase it was 0.636 ± 0.18.
Regarding `N[C@@H]1[C@H]2CN(c3nc4c(cc3F)c(=O)c(C(=O)O)cn4-c3ccc(F)cc3F)C[C@@H]12`, the relative enzymatic activity in the experiment with DNA gyrase worked out at 0.0708 ± 0.1; in the experiment with DNA helicase, 0.354 ± 0.0078; with DNA ligase, 1.04 ± 0.084; with DNA polymerase it was 1.14 ± 0.23; with DNA primase it was 0.689 ± 0.063; with GlmU, 0.912 ± 0.029. The relative enzymatic activity in the experiment with Guanlyate kinase turned out to be 0.937 ± 0.033; with MurA, 0.596 ± 0.17; with MurD, 0.555 ± 0.39; with MurF, 0.928 ± 0.22; in the experiment with RNA polymerase it was 0.783 ± 0.071.
On to `O=C1OC(=O)[C@H]2[C@@H]1[C@H]1CC[C@H]2O1`, for which the relative enzymatic activity in the experiment on DNA gyrase was determined as 0.864 ± 0.32; with DNA helicase, 0.551 ± 0.09; in the experiment with DNA ligase, 1.15 ± 0.085; in the experiment with DNA polymerase, 1.01 ± 0.012; with DNA primase it was 0.811 ± 0.0082; with GlmU, 1.07 ± 0.033. For the same compound, the relative enzymatic activity with Guanlyate kinase was 1.01 ± 0.066; with MurA it was 0.734 ± 0.16; in the experiment with MurD, 0.606 ± 0.38; in the experiment with MurF it was 0.979 ± 0.22; in the experiment with RNA polymerase it was 0.888 ± 0.18.
For `CN(C)C1C(O)=C(C(N)=O)C(=O)C2(O)C(O)=C3C(=O)c4c(O)ccc(Cl)c4C(O)C3CC12.Cl` (stereo not drawn), the relative enzymatic activity came out at 0.59 ± 0.38 in the experiment with DNA gyrase; 0.359 ± 0.13 with DNA helicase; 1.03 ± 0.047 with DNA ligase; 1.16 ± 0.26 with DNA polymerase; 0.64 ± 0.12 with DNA primase; 1.005 ± 0.0054 with GlmU. The relative enzymatic activity with Guanlyate kinase was 0.874 ± 0.1; with MurA, 0.133 ± 0.045; in the experiment with MurD it was 0.593 ± 0.41; in the experiment with MurF, 0.937 ± 0.17; with RNA polymerase, 0.804 ± 0.072.
Consider `COc1ccc2c(c1OC)C(=O)OC2C1c2c(cc3c(c2OC)OCO3)CCN1C.Cl` (stereo not drawn), for which the relative enzymatic activity with DNA gyrase was 0.0862 ± 0.019; with DNA helicase, 0.249 ± 0.016; with DNA ligase, 1.11 ± 0.17; in the experiment with DNA polymerase it was 1.36 ± 0.47; in the experiment with DNA primase, 0.947 ± 0.42; in the experiment with GlmU it was 1.123 ± 0.0013. The relative enzymatic activity in the experiment with Guanlyate kinase amounted to 1.12 ± 0.066; with MurA, 0.417 ± 0.096; in the experiment with MurD it was 0.684 ± 0.53; in the experiment with MurF it was 0.967 ± 0.19; in the experiment with RNA polymerase it was 0.914 ± 0.045.
`COc1c(N2CC3CCCNC3C2)c(F)cc2c(=O)c(C(=O)O)cn(C3CC3)c12.Cl` (stereo not drawn): the relative enzymatic activity in the experiment on DNA gyrase stood at 0.0344 ± 0.049; with DNA helicase it was 0.559 ± 0.16; with DNA ligase, 1.22 ± 0.1; with DNA polymerase, 1.13 ± 0.18; in the experiment with DNA primase it was 0.682 ± 0.17; with GlmU, 0.986 ± 0.039. Besides, the relative enzymatic activity with Guanlyate kinase was 0.825 ± 0.096; with MurA, 0.795 ± 0.041; in the experiment with MurD it was 0.597 ± 0.41; with MurF it was 0.94 ± 0.19; in the experiment with RNA polymerase, 0.868 ± 0.083.
As for `CC(C)CCCC(=O)N[C@@H](CCNCS(=O)(=O)O)C(=O)N[C@H](C(=O)N[C@@H](CCNCS(=O)(=O)O)C(=O)N[C@H]1CCNC(=O)[C@H]([C@@H](C)O)NC(=O)[C@H](CCNCS(=O)(=O)O)NC(=O)[C@H](CCNCS(=O)(=O)O)NC(=O)[C@H](CC(C)C)NC(=O)[C@H](CC(C)C)NC(=O)[C@H](CCNCS(=O)(=O)O)NC1=O)[C@@H](C)O`, the relative enzymatic activity was 0.555 ± 0.027 in the experiment with DNA gyrase; 0.608 ± 0.27 with DNA helicase; 1.01 ± 0.41 in the experiment with DNA ligase; 1.14 ± 0.27 in the experiment with DNA polymerase; 0.8249 ± 0.007 with DNA primase; 1.0459 ± 0.00074 with GlmU. For the same compound, the relative enzymatic activity amounted to 0.666 ± 0.056 in the experiment with Guanlyate kinase; 0.723 ± 0.12 with MurA; 0.585 ± 0.35 with MurD; 0.903 ± 0.13 with MurF; 0.813 ± 0.041 with RNA polymerase.
For `C=CC1=C(C(=O)O)N2C(=O)[C@@H](NC(=O)/C(=N/O)c3csc(N)n3)[C@H]2SC1`, the relative enzymatic activity amounted to 0.0537 ± 0.076 in the experiment with DNA gyrase; 0.371 ± 0.1 with DNA helicase; 0.963 ± 0.1 in the experiment with DNA ligase; 1.16 ± 0.24 in the experiment with DNA polymerase; 0.769 ± 0.027 in the experiment with DNA primase; 1.004 ± 0.0086 in the experiment with GlmU. Moreover, the relative enzymatic activity with Guanlyate kinase was 0.947 ± 0.08; with MurA, 0.119 ± 0.015; with MurD, 0.599 ± 0.41; in the experiment with MurF, 0.943 ± 0.22; in the experiment on RNA polymerase, 0.785 ± 0.086.
On to `CO/N=C(\C(=O)N[C@@H]1C(=O)N2C(C(=O)O)=C(CSc3nnnn3C)CS[C@H]12)c1csc(N)n1`, for which the relative enzymatic activity was 1.08 ± 0.03 with DNA gyrase; 0.544 ± 0.23 with DNA helicase; 0.749 ± 0.049 with DNA ligase; 1.15 ± 0.25 with DNA polymerase; 0.827 ± 0.017 in the experiment with DNA primase; 1.09 ± 0.046 with GlmU. Besides, the relative enzymatic activity was 0.883 ± 0.091 with Guanlyate kinase; 0.157 ± 0.032 with MurA; 0.611 ± 0.42 with MurD; 1.16 ± 0.11 with MurF; 0.8391 ± 0.00096 in the experiment on RNA polymerase.
As to `CC1COc2c(C3(N)CC3)c(F)cc3c(=O)c(C(=O)O)cn1c23.CS(=O)(=O)O` (stereo not drawn), the relative enzymatic activity in the experiment on DNA gyrase is 0.0382 ± 0.054; in the experiment with DNA helicase, 0.57 ± 0.24; with DNA ligase, 0.904 ± 0.083; with DNA polymerase, 0.511 ± 0.72; with DNA primase it was 0.835 ± 0.011; with GlmU it was 0.898 ± 0.045. The relative enzymatic activity with Guanlyate kinase is 1.02 ± 0.16; with MurA, 0.879 ± 0.057; in the experiment with MurD, 0.579 ± 0.4; in the experiment with MurF, 1.07 ± 0.021; in the experiment with RNA polymerase it was 0.872 ± 0.013.
